# Experimental data published in ChEMBL document CHEMBL3988442, “University of Dundee, Small-Polar-MMV Screening Library” (2021).
# Among all 48,000 compounds or so, about 13,000 (27%) showed an effect of 50% or more. Some of the results follow.
# Tested on: Wolbachia pipientis
# Test: Anti-Wolbachia Cell-Based Screen
# Format: functional
# Design: scale not given: in the data most compounds retested in dose-response had high values
# Settings: 5 µM
row,SMILES,Percent Effect [%]
1,Cc1ccc(-c2cc(CNc3ncnc4c3CCNCC4)no2)cc1,96.68
2,O=C1Nc2ccccc2NC12CCN(Cc1nnc(C3CC3)o1)CC2,10.49
3,COc1ccc(CN2CCCC2)cc1Oc1ccc(NC(C)=O)cc1,-0.1715
4,CCc1c(C)nc(C)nc1N1C[C@@H](CN(CC)CCO)[C@@H](CO)C1,6.908
5,COCCN1CC2(CCCN(C(=O)NCc3ccccc3)C2)CCC1=O (stereo not drawn),-41.75
6,O=C(NCCCn1cncn1)c1ccc(-c2ccccc2)[nH]c1=O,-1.732
7,CCN(CC)S(=O)(=O)N(C)Cc1ccncc1,-6.423
8,CS(=O)(=O)Cc1nc(CN2CCOc3ccccc3C2)cs1,2.526
9,CCc1nc(CN2CCCN(C(=O)c3cn[nH]c3C)CC2)cs1,4.84
10,CNC(=O)C1CCN(C(=O)c2cccn2Cc2cccs2)CC1,0.5999
11,CC(O)(CCc1ccccc1)CNC(=O)c1cccs1 (stereo not drawn),-8.464
12,Cc1cc(-c2cnc(NC3CCCCC3)nc2-c2ccco2)on1,96.71
13,CSCC(C)N(C)S(=O)(=O)c1ccc(Cl)cc1C#N (stereo not drawn),-5.71
14,N#Cc1cnn(-c2ccc(C(=O)Nc3ccccn3)cc2)c1N,2.958
15,c1csc(-c2nc(CN3CCOC(Cn4cccn4)C3)co2)c1 (stereo not drawn),6.391
16,CC(C)CNC(=O)c1ccc(NC(=O)NC(C)c2ccccn2)cc1 (stereo not drawn),-15.83
17,Cc1ccc(C(=O)N2C[C@@H]3CN(c4ncccn4)C[C@@H]3C2)cn1,1.13
18,COc1cccc(N2CCN(CCC(=O)NC3CCCCC3)CC2)c1,105.3
19,COC(C)C(=O)Nc1cc(C(=O)N2CCSCC2)ccc1C (stereo not drawn),-22.96
20,CCOCCCC(=O)N1CCCC1c1nc(-c2ccccc2F)c[nH]1 (stereo not drawn),-5.002
21,COc1cccc(-n2c(SCC(=O)O)nnc2-c2cn[nH]c2)c1,1.781
22,COc1ccc(C2CC(=O)Nc3c2nc2n3CCCC2)cc1O (stereo not drawn),0.05289

row,SMILES,Percent Effect [%]
1,Cc1ccc(C(=O)CCC(=O)N2CCC(c3nncn3C)CC2)cc1,-0.3599
2,Cc1nc(N2CCC3(CCCN(CC4CC4)C3=O)C2)c2sccc2n1 (stereo not drawn),-31.46
3,CC(C)Cc1ncc2c(n1)CN(C(=O)c1ccc(Cn3ccnc3)o1)C2,-18.35
4,O=c1ccc(-n2cccn2)nn1CCNS(=O)(=O)c1ccc(F)c(Cl)c1,8.551
5,Cc1nc(N2CCN(C)CC2)ncc1C(=O)N1CCCCCC1,100.3
6,CCN1CC(C(=O)NC(C)(C)C)CC1=O (stereo not drawn),-9.629
7,O=C(O)CC1COCCN1C(=O)C1(c2ccc(Cl)cc2)CCC1 (stereo not drawn),14.34
8,CCCOCCn1ncc(N2CCCC2)cc1=O,0.2704
9,N#Cc1ccc(CNc2ncc(C#N)cc2Cl)cc1,12.93
10,CCc1nc(C)c(C(=O)NCCNc2ncccn2)s1,-5.791
11,Cc1cc(-c2cnc(NCc3ccncc3)nc2C(C)C)on1,155.1
12,CC(NC(=O)N(C)Cc1ccc2c(c1)OCO2)c1nncn1C (stereo not drawn),16.38
13,O=C(O)CCc1nc2nccc(-c3ccc(F)cc3)n2n1,119.2
14,CN1CC(c2cc(O)nc(NCc3cccc(F)c3)n2)CC1=O (stereo not drawn),104.4
15,Cc1ccc(Cn2cc(C)c(N)n2)cc1,101.5
16,O=C(O)C(c1ccc2c(c1)OCO2)N1CCCCCC1 (stereo not drawn),23.77
17,CC(C)C(=O)NCCCn1ncc2c(Cl)cccc21,-4.05
18,CC(C)c1ccc(OCCC(=O)N(C)C)cc1,6.13
19,CNC(=O)C(C)(C)N1CCC[C@H]1C(=O)NCCN1CCOCC1,8.557
20,O=C(Cc1ccsc1)NC1CCc2c(ccc(=O)n2CC2CC2)C1 (stereo not drawn),-22.09
21,NC(=O)C1CCN(CCCc2ccc(C(F)(F)F)cc2)CC1,5.084
22,CCN(CCc1nccs1)C(=O)c1ncoc1C,-4.771

row,SMILES,Percent Effect [%]
1,CN(C)C(=O)N1CCC(C2C(=O)Nc3ccccc32)CC1 (stereo not drawn),-38.16
2,CCNC(=O)NC[C@H]1COCc2nc3cc(C)ccc3n21,-20.29
3,CN(Cc1ncc(-c2ccccc2)o1)C1CCCN(c2cccnn2)C1 (stereo not drawn),2.582
4,COCCN1CCC2(CCC(=O)N2Cc2csc(C)n2)CC1.O=C(O)C(F)(F)F.O=C(O)C(F)(F)F,99.3
5,CN(Cc1ccccc1OC(F)(F)F)C(=O)C1CC1,0.731
6,CCc1ccc(CNCC2CCN(CCO)CC2)cc1,-51.45
7,Cc1nnc([C@@]23CCO[C@@H]2CCN(Cc2nccs2)C3)o1,93.98
8,OC[C@H]1CN(Cc2c(Cl)cncc2Cl)C[C@H]1CN1CCCC1,-2.945
9,O=C(O)C(F)(F)F.c1cncc(N2CCC3(CCCN(c4ccncc4)C3)CC2)c1,92.43
10,CN1CCN(C(=O)[C@@H]2CC[C@@H]3[C@@H](CCN3c3ncccn3)O2)CC1.O=C(O)C(F)(F)F.O=C(O)C(F)(F)F,-4.531
11,CCCc1noc(CN2CCC(N(C)Cc3nnc(C4CC4)o3)C2)n1 (stereo not drawn),109.8
12,CC(CNC(=O)Nc1ccc(C#N)cc1)N1CCc2ccccc21 (stereo not drawn),15.75
13,COc1ncnc2c1CCN(Cc1cccs1)CC2.O=C(O)C(F)(F)F,-7.322
14,CN(C)c1ncc(CNS(=O)(=O)c2cccc3ccccc23)n1C,5.382
15,COc1cc(CN2CCCC2)ccc1Oc1ccc2c(c1)CC(CN)O2 (stereo not drawn),-3.423
16,O=C(NCc1ccccc1)C1CN(c2ccccn2)CCO1 (stereo not drawn),195.5
17,Cc1ccc(CN2CCC(c3nnc(CN4CCCCC4)n3C)CC2)o1,-6.981
18,Cc1nccn1C1CCCN(C(=O)c2ccc3nnc(C)n3c2)C1 (stereo not drawn),98.33
19,CCCC1CCCN(C(=O)Nc2cccnc2OC)CC1 (stereo not drawn),9.171
20,Cc1cccc(C(=O)NCc2ccccc2)n1,112.9
21,O=C(NCc1cc(F)ccc1F)Nc1ccn(CC(F)F)n1,-16.02
22,CC1CCN(S(=O)(=O)c2cccn(CC(=O)N3CCOCC3)c2=O)CC1,5.887

row,SMILES,Percent Effect [%]
1,CC1CN(C)CCN1C(=O)c1ccn(-c2ccccc2Cl)n1 (stereo not drawn),97.32
2,O=C(C1CCC2(CCN(c3ncccn3)CC2)CO1)N1CCCC1 (stereo not drawn),10.33
3,CCS(=O)(=O)N1CCC2(CN(C(=O)c3cscn3)C2)C1,7.529
4,O=C(NCC(Cc1cccc(F)c1)N1CCCC1=O)c1ccccc1 (stereo not drawn),-3.129
5,O=C(NC1CCCCC1)[C@H]1CNC[C@@H](COc2cccnc2)C1,11.4
6,Cc1ncncc1C(=O)N1CCCC1c1c(C)nn(C)c1Cl (stereo not drawn),95.8
7,COc1cccc(C(C)N2CCN(S(=O)(=O)CCCF)CC2)c1 (stereo not drawn),11.55
8,CCCc1nc(C)c(C(=O)NS(=O)(=O)c2ccc(C#N)cc2)s1,11.71
9,CCN1CCC(CC(=O)N2CCN(c3ccccc3OC)CC2C)CC1 (stereo not drawn),10.24
10,CN(Cc1ncnn1C)C(=O)c1ccccc1NCc1ccccc1,-8.23
11,Cc1csc(CN(CC2CCCO2)C(=O)c2ccc(C)nc2C)n1 (stereo not drawn),-5.335
12,CC(Cn1cccn1)NCc1csc(-c2ccc3c(c2)OCO3)n1 (stereo not drawn),-1.421
13,O=C(c1cncs1)N1CCOCC(Cc2ccccn2)C1 (stereo not drawn),121.8
14,CC(C)c1cc(C(=O)N2CCN(c3ncc4c(n3)CCOC4)CC2)on1,106.5
15,O=C(CN1CCCC1Cn1cncn1)NC(C1CC1)C1CC1 (stereo not drawn),-5.289
16,CN1CCC2(CC1)CN(C(=O)c1onc3ccccc13)CCCN2C,72.92
17,CNC(=O)c1cnc(/C=C/c2cc(OC)c3c(c2)OCCO3)s1,15.86
18,O=C(NCCc1cccnc1)c1nc2c(s1)CCCN2C(=O)C1CC1.O=C(O)C(F)(F)F,99.18
19,O=C(NCCn1nc2ccccn2c1=O)c1cc(-c2ccccc2)[nH]n1,1.619
20,CCCOc1cccc(C(=O)N2CCCC(n3cncn3)C2)c1 (stereo not drawn),99.87
21,O=C(O)C(=O)O.c1csc(CN2CC(c3nc(-c4cnccn4)no3)C2)c1,14.88
22,Cc1ccc(CC(=O)NCC(O)c2cc(Cl)cc(Cl)c2)cn1 (stereo not drawn),3.357

row,SMILES,Percent Effect [%]
1,CC1(C(=O)N2CCOCC2)CN(Cc2c[nH]cn2)CCO1 (stereo not drawn),123.4
2,CN(Cc1cccnc1)[C@@H]1CN(C(=O)CC2CC2)[C@@H]2CCCO[C@H]12.O=C(O)C(F)(F)F.O=C(O)C(F)(F)F,108.9
3,CCOc1ncnc2c1CCN(Cc1cccs1)CC2.O=C(O)C(F)(F)F,-4.6
4,Fc1ccccc1CN1CCC(c2n[nH]c(C3CC3)n2)CC1,-0.8499
5,Cc1cc(C(=O)N2CCCC2)ccc1NCc1nc(CC(C)C)no1,81.12
6,Cc1cc(C(=O)NC2CCN(CC(N)=O)CC2)nn1C(C)(C)C,133.1
7,O=C(Nc1ccncc1)NC1CCN(c2ccccc2OC(F)F)C1 (stereo not drawn),-11.28
8,CN(C)C(=O)c1c[nH]nc1C1CCN(S(=O)(=O)c2ccccc2)CC1,115.3
9,CCOC1CCCN(C(=O)c2[nH]nc(C3CC3)c2Br)C1 (stereo not drawn),12.02
10,CNC(=O)c1cccc(CN2CCC(N(C)Cc3ncc(C)o3)C2)c1 (stereo not drawn),18.32
11,c1cnn(CC2CCCCN2Cc2cn3ccsc3n2)c1 (stereo not drawn),2.763
12,COCCN1CCN(CC(=O)N(C)Cc2ccsc2)CC1,-3.337
13,Cc1cnccc1N1CCN(C(=O)C2CC3(CCNCC3)CN2)CC1 (stereo not drawn),31.13
14,O=C(Nc1cccc(N2CCN(CC3CC3)CC2)c1)C1CCOC1 (stereo not drawn),-7.118
15,CCC(CNC(=O)c1nc(=O)[nH][nH]1)Oc1ccccc1C(F)(F)F (stereo not drawn),-3.223
16,O=C1CC(c2ccccc2)c2snc(C(=O)O)c2N1 (stereo not drawn),-4.128
17,CCn1ccnc1CN1CCC(=O)N(CC2CC2)C(C(C)C)C1 (stereo not drawn),-13.21
18,CCc1nc(CNC(=O)C2CCC(=O)N(Cc3ccccc3F)C2)no1 (stereo not drawn),-29.1
19,Cn1ccnc1CN1CCN(CC(O)c2cccc(F)c2)CC1 (stereo not drawn),1.006
20,CNS(=O)(=O)c1cccc(CNC(=O)c2c(C)oc(C)c2C)c1,20.61
